Most compounds without a hit are left out; they make up all but 5.3% or so of the library.
PostGolgi yeast – growth inhibition of a yeast mutant, post-Golgi transport screen; hit rate 0.9% among 98,000; inhibition, % at 10 µM; post-Golgi transport phenotypic cell assay;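 further: yeast cells grown in 1536-well plates; yeast grown about 18 h at 30C before absorbance read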
Measles CPE – protection of cells from measles virus; Measles virus-infected cells, CPE protection, absorbance; protection (pct of control), % at 4 µM; hit rate 1.5% among 140,000; in the data active means protection mostly above about 24%, no sharp cut-off; inactive means mostly below about 26%
PostGolgi ctrl – yeast control strain growth, post-Golgi counter-screen; efflux-deficient yeast background strain, growth absorbance A615, 16 h; inhibition, % at 10 µM; hit rate 5% among 98,000; AID 738
MT1-MMP txn act – activates MT1-MMP transcription | activation factor at 10 µM | AID 750 | HT1080 MT1-MMP promoter luciferase reporter, luminescence, overnight; stronger effect = higher value | hit rate 0.16% among 86,000;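 active means activation factor of at least 2 for MT1-MMP transcription at 10 µM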
An asterisk follows results filed as active; · = no result given. Unless noted, no stated cut-off is given here; in the data, active means inhibition above about 30%; inactive means the rest.

SMILES	PostGolgi yeast	Measles CPE	PostGolgi ctrl	MT1-MMP txn act
COCCNC(=O)c1cn(C)c2ccc(S(=O)(=O)N(C)C3CCCCC3)cc2c1=O	-14.7	11.2	30.5*	1
COc1ccc(C)cc1NC(=O)CN1CCN(S(=O)(=O)c2ccc(Br)cc2)CC1	1.0	20.9	46.3*	1
COc1cc(-c2nnc(CSc3nnc(Nc4ccc(Oc5ccccc5)cc4)s3)o2)cc(OC)c1OC	·	30.4	·	·
O=C(NCC1c2ccccc2CCN1C(=O)CN1C(=O)c2ccccc2C1=O)C1CCCCC1 (configuration not stated)	-2.1	28.0	7.7	1.2
O=C(Cn1cnc2c(nnn2Cc2ccccc2)c1=O)c1ccccc1	-8.2	6.8	-0.3	1.1
CCOC(=O)C(C)Sc1nc2c(c(=O)[nH]c(=O)n2C)n1Cc1ccc(Cl)cc1 (configuration not stated)	3.0	2.0	31.8*	1.2
Cc1ccc(Cn2ccc(NC(=O)c3cc(-c4ccc5c(c4)OCO5)on3)n2)cc1	1.5	15.7	34.6*	1.2
Cc1nn2c(-c3ccccc3)nnc2c2ccccc12	-1.1	6.2	30.8*	1.6
CCn1c(CNc2ccc(C)cc2)nnc1SCC(N)=O	·	21.9	·	1.2
Clc1ccc(OCc2nn3c(C4CCCCC4)nnc3s2)cc1	11.6	5.0	42.4*	1
O=C(N/N=C/c1ccc(Cl)cc1)c1sccc1OCc1ccc(F)cc1	5.0	3.9	27.3	·
Cc1ccc2c(c1)c1ncnc(N3CCOCC3)c1n2C	19.7	9.6	36.2*	1.6
CCOC(=O)N1CCC(N2Cc3cccc(C(=O)Nc4ccc(F)cc4)c3C2=O)CC1	-5.9	4.4	8.6	·
Cc1nc(N)sc1C(=O)Nc1ccccc1	-2.7	35.2*	2.8	1.3
COC(=O)CCC(=O)NNC(=O)CCCOc1ccc(Cl)cc1Cl	1.9	22.0	7.3	·
CCn1c(SCC(=O)Nc2nc(-c3ccccc3)cs2)nc2c1c(=O)n(C)c(=O)n2C	·	26.8	·	·
C=CCOc1nc(-c2ccncc2)nc2ccccc12	16.7	30.0*	48.4*	1
CN(C)c1ccc(N/C=C/C(=O)c2ccccc2)cc1	-5.3	7.8	3.4	0.1
COc1cc2c3nnc(-c4ccc(F)cc4)c-3cn(Cc3ccccc3)c2cc1OC	2.0	26.3	13.0	·
COC(=O)c1ccc(NCCC(=O)O)cc1	·	2.2	·	·
O=C(CN1CCCN(S(=O)(=O)c2ccc(F)cc2)CC1)Nc1ccccc1Br	7.8	12.3	40.9*	1.2
O=C(CCN(NC(=O)c1ccccc1)C1=NS(=O)(=O)c2ccccc21)NC1CCCCC1	·	2.2	·	·
CCOC(=O)c1c(-c2cccs2)csc1NC(=O)CNCCN1CCOCC1	2.7	4.4	6.1	·
Cc1cc(C(=O)CSc2nc(N)cc(N)n2)c(C)n1-c1cccc(F)c1	·	4.6	·	·
Cc1ccc2nc(NC(=O)CSc3nnc(C)c(=O)n3N)sc2c1	·	7.9	·	·
SMILES	PostGolgi yeast	Measles CPE	PostGolgi ctrl	MT1-MMP txn act
Cc1nn(CC(=O)Nc2sc3c(c2C#N)CCC(C(C)(C)C)C3)c(C)c1[N+](=O)[O-] (configuration not stated)	3.6	27.9	35.1*	·
Clc1ccc(-c2nnc3cccc(Cl)n23)c(Cl)c1	-4.8	8.1	9.7	1
O=C(Nc1sc2c(c1C(=O)NC1CC1)CCCCCC2)c1ccco1	16.1	3.8	57.3*	1.2
CC1(C)N=C(SCC(=O)Nc2ccccc2)C(c2ccc(Cl)cc2)=N1	-3.0	8.1	9.1	1.2
CCCN=C(C)c1c(-c2ccccc2)[nH]n(-c2nc3ccccc3s2)c1=O	-1.6	16.4	31.9*	1.4
CC(C)COC(=O)Nc1nnc(SCCOc2ccccc2)s1	-7.4	3.2	-0.8	·
Cc1ccsc1C1C=C(c2cccc(Br)c2)Nc2ncnn21 (configuration not stated)	12.4	18.4	37.4*	1.1
O=C(c1ccccc1)N1CCN(S(=O)(=O)N2CCCCC2)CC1	-6.3	1.1	44.1*	1
C=CCNc1nc(-c2ccc(OC)cc2OC)cs1	0.5	5.7	9.9	2*
CCCCNC(=O)c1onc(CSc2ccc(Cl)cc2)c1C(=O)O	-5.3	9.8	6.2	·
Cc1ccnc(Nc2nc(-c3c(C)nc4sccn34)cs2)c1	5.0	15.3	14.3	1.3
N#C/C(=N\Nc1ccccc1)C(=N)N1CCOCC1	·	74.0*	·	·
Clc1ccc(Oc2nc(N3CCOCC3)nc(N3CCOCC3)n2)cc1	3.0	33.7*	15.9	·
Cn1c(-c2ccc[nH]c2=O)nc2cc(Cl)ccc21	2.2	13.5	0.0	·
Cc1ccc(/C=N/n2c(-c3cccs3)n[nH]c2=S)cc1	-9.5	4.0	33.3*	·
CCc1ccc(CN(C)CC(=O)Nc2sccc2C#N)cc1	·	3.0	·	·
CC(CNS(=O)(=O)c1ccccc1)(c1ccccc1)N1CCOCC1 (configuration not stated)	·	8.1	·	·
COc1ccc(-c2nc3ccccc3n2Cc2ccccc2)cc1	19.6	9.2	55.4*	1.1
O=c1oc2cc(Oc3c([N+](=O)[O-])cc(C(F)(F)F)cc3[N+](=O)[O-])ccc2c2c1CCCC2	106.1*	10.8	85.3*	·
C=CCn1c(SCC(=O)N2CCc3ccccc3C2)nc2ccccc2c1=O	-6.3	23.0	48.5*	·
O=C(Cc1c(F)cccc1Cl)NCCCn1ccnc1	-5.4	44.8*	-2.3	·
CCNS(=O)(=O)c1ccc2c(c1)NCC2	·	16.8	·	·
Cc1cccc(NC(=S)NC2CC3CCCC(C2)N3Cc2cccs2)c1 (configuration not stated)	1.6	2.7	8.0	·
Cc1cc(NCCCN2CCOCC2)n2ncc(-c3ccc(Cl)cc3)c2n1	84.8*	4.8	30.6*	1.6
Cc1ccc(C(=O)N(CC(=O)Nc2ccc(Cl)c(Cl)c2)Cc2ccco2)cc1	·	3.3	·	·
SMILES	PostGolgi yeast	Measles CPE	PostGolgi ctrl	MT1-MMP txn act
COC(=O)c1ccccc1NC(=S)NC(=O)COc1ccccc1Cl	-1.4	35.8	31.4*	·
C/C(=N/OCO/N=C(\C)c1ccccc1)c1ccccc1	·	18.9	·	·
CCCCCCS(=O)Cc1ccccc1 (configuration not stated)	-10.0	34.9*	-3.2	1.2
COc1ccc(OC)c(NC(=O)C(=O)/C=C(\O)c2cc(OC)ccc2OC)c1	10.6	10.1	30.4*	·
Cc1cc(C)n(-c2ccc(C(=O)NC3=NCCS3)cc2)n1	-2.2	34.9*	3.9	1.3
O=C(NCc1ccco1)c1nnc(Cc2ccc(Cl)cc2)o1	1.8	13.9	12.9	·
CNC(=S)N1N=C(c2ccc(C)cc2)CC1c1ccc(Cl)cc1 (configuration not stated)	-2.4	5.8	44.3*	1.2
CCn1c(SCC(=O)N2CCCC2)nc2ccccc2c1=O	-5.3	22.7	12.3	1.2
C=C(C)COc1ccc(-c2nc(N)ncc2-c2ccc(OC)cc2)c(O)c1	4.7	5.2	72.0*	1.2
CSCCC(NS(=O)(=O)c1ccccc1F)C(=O)OCc1ccccc1Cl (configuration not stated)	·	7.6	·	·
CCOC(=O)Nc1ccc(C(=O)Oc2ccccc2)c(O)c1	-4.7	39.8*	1.3	1.1
C=C(C)COc1ccc(-c2nc(N)nc(C)c2-c2ccc(OC)cc2)c(O)c1	·	5.2	·	·
Cn1c2c(c(=O)n(C)c1=O)C1c3cc(Cl)ccc3OCC1CO2 (configuration not stated)	2.4	12.1	9.5	·
CCC(Oc1ccccc1)C(=O)Nc1ccccc1OC (configuration not stated)	-1.1	6.3	31.1*	1
Cc1ccc(NC(=S)NNC(=O)c2nn(C)c(C)c2Cl)cc1	12.8	102.0*	-1.4	·
